A selection: hits, their analogues and other compounds. The true share with any hit is near 2.1%.
LDHA inh – qHTS assay for inhibitors of human lactate dehydrogenase; L-lactate dehydrogenase A chain (Homo sapiens), P00338; purified LDHA, NADH/diaphorase-resazurin fluorescence; active compounds read low; activity change, % (values are at about 110 or 230 µM); 0.15% of 480,000 active; AID 1347041, 2019; in the data active = activity change below about -30%; inconclusive = mostly about -25% to -30%;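 note: plate controls were DMSO wells for no effect and wells without enzyme for full effect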
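LDH5 2 nM; NADH 0.06 mM, pyruvate 0.2 mM; 200 mM Tris pH 7.4, EDTA, Tween-20; 5 min RT. Detection: diaphorase 0.133 mg/mL + resazurin 37 µM, fluorescence ex540/em590 at 0 and 20 min; normalized to enzyme-free and DMSO wells.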
D2 PAM-1 – HTS Assay for Positive Allosteric Modulators of the Human D2 Dopamine Receptor: Primary Screen for Potentiators. D(2) dopamine receptor (Homo sapiens), P14416. HEK293 T-REx D2, calcium flux, EC20 dopamine potentiation. potentiation, % at 10 µM. 0.34% of 340,000 active. AID 485347, 2010;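 active = potentiation over 3 SD above the plate norm, cut at about 30% in these data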; note: 0% is about no effect
Target sequence (P14416 whole entry, looked up): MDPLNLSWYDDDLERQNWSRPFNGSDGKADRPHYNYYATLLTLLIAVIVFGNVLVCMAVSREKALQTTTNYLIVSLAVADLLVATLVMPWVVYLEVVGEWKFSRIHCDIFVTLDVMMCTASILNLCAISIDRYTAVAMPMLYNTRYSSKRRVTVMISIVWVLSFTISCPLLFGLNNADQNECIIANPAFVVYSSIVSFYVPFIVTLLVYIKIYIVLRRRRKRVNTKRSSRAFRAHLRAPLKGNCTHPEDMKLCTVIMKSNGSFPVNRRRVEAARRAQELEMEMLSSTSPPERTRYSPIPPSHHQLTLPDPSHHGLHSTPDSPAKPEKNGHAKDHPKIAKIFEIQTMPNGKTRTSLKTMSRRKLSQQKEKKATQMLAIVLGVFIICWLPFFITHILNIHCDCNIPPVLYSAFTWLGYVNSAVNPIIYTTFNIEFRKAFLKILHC
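Tetracycline-induced Hek293 Trex D2 cells, force-coupled to calcium, loaded with no-wash calcium dye. Compound added with 180 s kinetic read for agonism, then EC20 dopamine and a further 180 s read for potentiation.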
D2 ag-1 – Beta-Arrestin HTS for Positive Allosteric Modulators of the Human D2 Dopamine Receptor: Agonists. 0.084% of 360,000 active. D(2) dopamine receptor (Homo sapiens), P14416. DiscoveRx PathHunter D2 beta-arrestin, luminescence, 90 min; 100% = 57 uM dopamine signal. activation, % (concentration not given with the values); in the data active = activation above about 40%; inconclusive = between about 15% and that limit
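DiscoveRx PathHunter D2 beta-arrestin cells (2,100/well) attached overnight, then compound-stimulated 90 min at 37 C in HBSS/10 mM HEPES/0.1% Tween-20 buffer; beta-galactosidase complementation read by luminescence after 1 h at ambient temperature. Dopamine 57 uM final (EC100) as control.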
D2 ag-2 – HTS Assay for Allosteric Agonists of the Human D2 Dopamine Receptor: Primary Screen for Agonists; D(2) dopamine receptor (Homo sapiens), P14416; AID 485358, 2010; HEK293 T-REx D2 cells, calcium flux agonist mode; 0.53% of 340,000 active; activation, % at 2 µM;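 active = activation over 3 SD above normal in the single-dose calcium agonist read, cut at about 30% in these data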; note: 0% is about no effect
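Agonism scored from kinetic calcium signal (1 read/sec, 180 s) following compound pin transfer, after a 10 s baseline. Cells: HEK293 Trex line expressing inducible D2 receptor coupled to calcium, dye-loaded after overnight culture at 30 C.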
D2 PAM-2 – Beta-Arrestin HTS for Positive Allosteric Modulators of the Human D2 Dopamine Receptor: Potentiators. D(2) dopamine receptor (Homo sapiens), P14416. DiscoveRx D2 beta-arrestin cells, luminescence, 90 min; 100% = 57 uM dopamine signal. potentiation, % (concentration not given with the values). 0.23% of 360,000 active; in the data active = potentiation above about 50%; inconclusive = mostly about 30% to 49%
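D2 cells co-treated with compound plus 50 nM dopamine (EC20) for 90 min at 37 deg C to detect potentiation. Beta-arrestin recruitment was read as enzyme-fragment luminescence after 1 h at ambient temperature. Full response was set by 57 uM dopamine.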
D2 antagonist – HTS Assay for Allosteric Antagonists of the Human D2 Dopamine Receptor: Primary Screen for Antagonists. D(2) dopamine receptor (Homo sapiens), P14416. HEK293 TREx D2 cells, calcium flux, dopamine EC80. inhibition, % at 10 µM. 2% of 340,000 active. AID 485344, 2010; in the data active = inhibition above about 30%; inactive = below that, where a call was filed; note: 0% is about no effect
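Read-out: kinetic calcium fluorescence (1 cycle/s) in inducible HEK293 T-REx D2 cells after an EC80 dopamine addition that followed 180 s compound preincubation. Loss of the dopamine response indicates antagonism.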
Active calls of the source: *; ? = inconclusive; · = no result shown.

SMILES | LDHA inh | D2 PAM-1 | D2 ag-1 | D2 ag-2 | D2 PAM-2 | D2 antagonist
CC(C)N(Cc1nc(-c2ccccc2)no1)C(=O)c1ccc2c(c1)OCO2 | -4 | 4 | 1 | -3 | -8 | 31*
CCCCc1c(C)nc2c(-c3ccc(Cl)cc3)c(C)[nH]n2c1=O | -6 | -18 | · | -1 | · | ·
Cc1ccc(-c2nnc(Sc3nc4ccccc4o3)c3ccccc23)cc1 | 2 | 9 | -1 | 1 | -6 | 15
O=C(CSc1ncnc2nc[nH]c12)c1ccc([N+](=O)[O-])cc1 | 0 | 3 | 14 | -1 | 56* | -1
COc1ccc(C(CNC(=O)c2cc3c(s2)CCC(C)C3)N2CCOCC2)cc1 (stereo not given) | -1 | -26 | -3 | 0 | -5 | 20
CC1=C(C)/C(=N/OC(=O)c2cccc([N+](=O)[O-])c2)C=CC1=O | 15 | 6 | ? | 0 | 12 | 34*
COc1ccc2c(C)c(CCC(=O)Nc3ccccc3N3CCCC3)c(=O)oc2c1 | 4 | · | · | · | · | ·
CCSc1oc(-c2ccco2)nc1S(=O)(=O)c1ccc(C)cc1 | -5 | 34* | -4 | -1 | -8 | -2
COc1ccccc1N1CCN(S(=O)(=O)c2c(C)[nH]c(C)c2C(=O)N2CCCC2)CC1 | -3 | 27 | -2 | 0 | -10 | 31*
Cc1c(Cl)c([N+](=O)[O-])nn1CC(=O)NCc1cccnc1 | -4 | -2 | 3 | 0 | 0 | 39*
CN(CCN1CCc2ccccc2C1)Cc1nc(-c2ccc3c(c2)OCO3)no1 | 0 | -22 | 4 | 0 | -15 | 44*
COC(=O)c1ccc(C(=O)N2CCN(C(c3ccc(F)cc3)c3ccc(F)cc3)CC2)s1 | -1 | · | · | · | · | ·
CCCS(=O)(=O)N1CCC(C(=O)NCCCN2CCC(Cc3ccccc3)CC2)CC1 | 0 | -3 | -2 | 1 | -22 | 33*
Cc1c(Cl)cccc1NC(=O)CN1CCN(CCO)CC1 | -14 | 13 | 1 | 0 | -6 | 31*
O=C(N/N=C/c1ccccc1F)C1CC1 | 11 | · | · | · | · | ·
O=C(N/N=C/c1ccc(Br)s1)c1c[nH]c2ccccc12 | -15 | -24 | -5 | 1 | -29 | 34*
C=CCc1cc(Cl)ccc1OCCNCCN1CCOCC1 | ? | -24 | -2 | 0 | -10 | -31
Cc1cccc(NC(=S)NC2CC3CCC(C2)N3Cc2ccco2)c1C (stereo not given) | -14 | -19 | -1 | 1 | -22 | 36*
CCCCN1C2CCCC1CC(NC(=O)c1ccccc1Cl)C2 (stereo not given) | -6 | -13 | -4 | 0 | -4 | -1
Clc1ccc2[nH]c3c(NCCN4CCOCC4)ncnc3c2c1 | -11 | 1 | 0 | 1 | 0 | -1
O=Cc1cc(Br)cc(Cl)c1O | 2 | · | · | · | · | ·
O=S(=O)(c1ccccc1)N1N=C(c2cccs2)CC1c1ccc(Br)cc1 (stereo not given) | 2 | 35* | -1 | 0 | -14 | 13
COc1ccc(OC)c(S(=O)(=O)N2CCN(CC(O)CN3CCOCC3)CC2)c1 (stereo not given) | -4 | -1 | -2 | · | -3 | ·
CCCN1C=CC(=CC=C(C#N)C#N)C=C1 | -4 | 8 | -3 | 22 | -2 | -7
OCc1nc2ccccc2n1CC(O)Cn1ccc2ccccc21 (stereo not given) | 0 | 32* | -12 | -2 | 2 | -16
SMILES | LDHA inh | D2 PAM-1 | D2 ag-1 | D2 ag-2 | D2 PAM-2 | D2 antagonist
CCc1nc2nc(C)c(NS(=O)(=O)c3ccc(Br)s3)c(=O)n2[nH]1 | -3 | 31* | 4 | -1 | 11 | -30
O=C(CSc1nc(N2CCOCC2)nc(N2CCOCC2)n1)Nc1ccc(Cl)cc1Cl | -2 | 1 | -5 | 1 | -7 | 33*
Cc1cc(C)cc(N(CC(=O)N2CCCCCC2)S(C)(=O)=O)c1 | -1 | -2 | 7 | -1 | 2 | 34*
CCOC(=O)c1ccc2c(c1)N(CC(=O)N1CCCC1)C(=O)C(C)(C)O2 | 2 | 45* | -3 | 0 | -15 | -2
CC(C)COc1ccc(-c2nnc(-c3ccco3)o2)cc1 | -10 | 30* | -1 | -1 | -11 | 28
O=C(COc1ccc2ccccc2c1)Nc1cnc2ccccc2c1 | -33* | · | · | · | · | ·
Cc1csc(NC(=O)C2CC(=O)N(c3ccc(C)c(C)c3)C2)n1 (stereo not given) | -5 | -9 | -5 | 1 | 5 | 51*
CCC(C)N1CC23C=CC(O2)C(C(=O)OC)C3C1=O (stereo not given) | -3 | -1 | -2 | 6 | -1 | 31*
Cc1cccc(C(=O)NC(Nc2ccc3ccccc3c2)C(Cl)(Cl)Cl)c1 (stereo not given) | -22 | · | · | · | · | ·
Cc1cccc(NC(=S)NC(C)CCc2ccccc2)c1 (stereo not given) | -5 | -21 | -3 | 0 | -4 | -14
O=C(O)CCCCCNS(=O)(=O)c1cccc2c1C(=O)c1ccccc1C2=O | 27 | 1 | 13 | -2 | 76* | 6
O=c1c(-c2ccc(Cl)cc2)coc2cc(OCCN3CCN(CCO)CC3)ccc12 | -7 | · | · | · | · | ·
CSc1nc2ccc(NC(=O)c3nn(C)c(=O)c4ccccc34)cc2s1 | 3 | · | · | · | · | ·
Cc1ccsc1/C=N/NC(=O)c1ccccc1 | 2 | · | · | · | · | ·
CN(CC(=O)Nc1ccccc1Cl)C(=O)COC(=O)c1nc(Cl)ccc1Cl | -7 | -2 | -4 | 0 | -22 | -22
CN1CCN(C2Cc3ccccc3Sc3ccc(Cl)cc32)CC1 (stereo not given) | -6 | · | · | · | · | ·
CN1CCCN(C(c2ccccc2)c2ccc(Cl)cc2)CC1 (stereo not given) | -4 | -30 | -2 | 2 | -36 | 82*
